Test results taken from PubChem BioAssay (NCATS).
Where “and” joins values, the source holds several entries; their conditions need not be identical. Identical values can stand only once. Results filed as inconclusive are left out. Where a call stands in place of a potency, no number is given. Values without a mark were called inactive. Calls of active or inactive are those of the source. Calls follow the shape of the dose curve; as a rule, active = well fitted curve in the direction sought with a large enough effect; inconclusive = small, poorly fitted or top-dose-only effect, or another doubt; inactive = no such curve, though single readings can be large; an effect the other way counts as inactive or inconclusive. Bridge positions count the residues as written; N and C are the ends. Square brackets hold non-standard residues; d marks the D form. Peptide text beside a SMILES is read from it. NMeY = CN[CH](Cc1ccc(O)cc1)C(=O)O

How the values were obtained:
[1] = target: Cellular tumor antigen p53 (Homo sapiens) (UniProt P04637); test: Primary qHTS for small molecule compounds that upregulate eGFP-tagged delta133p53alpha (in N-terminal) cells. (AID 2060322); conditions: NCI-H358 eGFP-delta133p53alpha fluorescence, 24 h; activation: stronger effect = higher value; also: nearly all actives have a fitted effect of over 75% in size; also: potency is read from the fitted curve at half-maximal effect
Summary of the method: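 NCI-H358 cells pre-induced 24 h with 10 ng/ml doxycycline to express N-terminal eGFP-delta133p53alpha, then dosed 24 h at 37C without doxycycline; fixed, Hoechst-stained, GFP intensity by laser scanning cytometry, normalized to DMSO (0%) and 57.5 uM 5-azacytidine (100%).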

[2] = target: Aldehyde dehydrogenase, mitochondrial (Homo sapiens) (UniProt P05091); test: qHTS for Inhibitors of the Aldehyde Dehydrogenase Family (ALDH2) Primary screen (AID 2061308); conditions: ALDH2 enzyme inhibition qHTS, 1536-well; series mostly up to 56 µM; also: nearly all actives have a fitted effect of over 55% in size
[3] = target: Retinaldehyde dehydrogenase 3 (Homo sapiens) (UniProt P47895); test: qHTS for Inhibitors of the Aldehyde Dehydrogenase Family (ALDH1A3) Primary screen (AID 2061315); conditions: ALDH inhibition qHTS; series mostly up to 56 µM

Sequence of Cellular tumor antigen p53 (Homo sapiens) (P04637 whole entry, looked up): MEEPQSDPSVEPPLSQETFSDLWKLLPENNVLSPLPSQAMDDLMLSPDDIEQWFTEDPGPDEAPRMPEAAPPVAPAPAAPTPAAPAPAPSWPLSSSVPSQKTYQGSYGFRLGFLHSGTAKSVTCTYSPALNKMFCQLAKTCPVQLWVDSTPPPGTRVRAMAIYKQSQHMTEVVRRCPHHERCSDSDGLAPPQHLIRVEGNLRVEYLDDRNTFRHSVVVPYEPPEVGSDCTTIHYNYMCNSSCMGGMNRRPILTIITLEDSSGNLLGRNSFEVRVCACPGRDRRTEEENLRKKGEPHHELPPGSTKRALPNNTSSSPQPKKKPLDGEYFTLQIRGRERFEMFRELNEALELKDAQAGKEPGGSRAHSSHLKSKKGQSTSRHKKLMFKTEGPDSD

Row | Compound | activation [1] | Potency [2] | Potency [3] | activity change, negative = inhibition [2] | activity change, negative = inhibition [3] | Potency [1]
1 | C=C1CC[C@H]2[C@@](C)(CCC(O)[C@@]2(C)CO)[C@@H]1/C=C/C(=C\C(=O)O)C(=O)O (stereo not given in full) | -2.29% | inactive | inactive |  |  | 
2 | OC[C@@]1(O)CO[C@@H](OC[C@H]2O[C@@H](OCc3ccccc3)[C@H](O)[C@@H](O)[C@@H]2O)[C@@H]1O | -13.7% | inactive | inactive |  |  | 
3 | CCC(C)C1NC(=O)C2CCCN2C(=O)C(NC(C)=O)C(C)OC(=O)C(Cc2ccc(OC)cc2)N(C)C(=O)C2CCCN2C(=O)C(C(C)C)NC1=O (stereo not given) (Ac-TPIVP[NMeY](Me); ester 1-C; configuration not given here) | 15.3% | inactive | inactive |  |  | 
4 | C[C@@H]1O[C@@H](O[C@H]2[C@H](OC(=O)[C@]34CCC(C)(C)C[C@H]3C3=CCC5[C@@]6(C)C[C@H](O)[C@H](O[C@@H]7O[C@H](C(=O)O)[C@@H](O)[C@H](O)[C@H]7O)[C@@](C)(CO)C6[C@H](O)C[C@@]5(C)[C@]3(C)C[C@H]4O)O[C@@H](CO)[C@@H]2O)[C@H](O)[C@H](O)[C@H]1O[C@@H]1OC[C@@H](O)[C@H](O[C@H]2OC[C@](O)(CO)[C@H]2O)[C@H]1O (stereo not given in full) | 21.4% |  |  | 4.26% [at 11.2 µM] | 16.1% [at 11.2 µM] | 
5 | COc1ccc2c(c1)C[C@H](C(=O)Nc1ccc(-c3cn[nH]c3)cc1OCCN(C)C)CO2 | -0.893% | inactive | inactive |  |  | 
6 | C=C[C@](C)(CC/C=C(\C)C(=O)O)O[C@@H]1OC[C@H](O)[C@H](O)[C@H]1O | 7.14% | inactive | inactive |  |  | 
7 | CCN(CC)c1ccc2c(O)c(C=Nc3ccc(CC(=O)O)c(-c4c5c(nc6ccccc46)CCC(C(=O)NN)C5)c3)c(=O)oc2c1 (stereo not given) |  | inactive | inactive |  |  | 5.36 µM (active)
8 | Nc1ncnc2c([C@@H]3N[C@H](CO)[C@@H](O)[C@H]3O)c[nH]c12 | -8.93% | inactive | inactive |  |  | 
9 | O=C(/C=C/c1ccc(O)cc1)OCC1=C[C@@H](O)[C@@H]2C=CO[C@@H](O[C@@H]3O[C@H](CO)[C@@H](O)[C@H](O)[C@H]3O)[C@H]12 | -9.16% | inactive | inactive |  |  | 
10 | COC(=O)C1=CO[C@@H](O[C@@H]2O[C@H](CO)[C@@H](O)[C@H](O)[C@H]2O)[C@H]2[C@@H]1C=C[C@@]21C=C([C@H](C)O)C(=O)O1 | 13.4% | inactive | inactive |  |  | 
11 | C=C(C)[C@@]1(O)C[C@@]2(C)C(=CC1=O)CC[C@@H](O)[C@@H]2C | -3.82% | inactive | inactive |  |  | 
12 | C=C1C(=O)O[C@@H]2/C=C(\C)CC/C=C(\C(=O)O[C@@H]3O[C@H](CO)[C@@H](O)[C@H](O)[C@H]3O)CC[C@@H]12 | -5.36% | inactive | inactive |  |  | 
13 | C/C=C(/C)C(=O)OC1CC(C)(C)CC2C3=CCC4C5(C)CCC(OC6OC(C)C(OC7OC(C(=O)O)C(O)C(OC8OC(CO)C(O)C(O)C8OC8OC(CO)C(O)C(O)C8O)C7O)C(O)C6O)C(C)(C)C5CCC4(C)C3(C)C(OC(=O)/C=C/C=C/C=C/CCC)C(OC(C)=O)C12CO (stereo not given) | 14.5% |  |  | 6.9% [at 11.2 µM] | 9.07% [at 11.2 µM] | 
14 | C/C=C/C=C/C(=O)N1CC[C@]23c4ccccc4N[C@H]4N(C)c5cccc6c5[C@@]42CCN([C@H]6C2OC2(C)C)[C@H]13 (stereo not given in full) | 15.3% | inactive | inactive |  |  | 
15 | C=C1CC[C@@]2(OC1)O[C@H]1CC3C4CC=C5C[C@@H](O[C@@H]6O[C@@H](C)[C@H](O)[C@@H](O)[C@H]6O)C[C@@H](O[C@@H]6O[C@H](C)[C@H](O)[C@H](O)[C@H]6O[C@@H]6O[C@@H](C)[C@H](O)[C@@H](O)[C@H]6O)[C@]5(C)C4CC[C@]3(C)[C@H]1[C@@H]2C (stereo not given in full) | -4.58% | inactive | inactive |  |  | 
16 | C=C(C(=O)OC)C1C(O)CC2(C)C(=O)CCC(O)(CO)C2C1O (stereo not given) | -14.3% | inactive | inactive |  |  | 
17 | FC(F)(F)c1ccc(Nc2nc3ccc(Oc4ccnc(-c5ncc(C(F)(F)F)[nH]5)c4)cc3[nH]2)cc1 | -7.84% and 12.4% | inactive | inactive |  |  | 
18 | C[C@@H]1O[C@@H](O[C@H]2[C@H](OC(=O)[C@]34CCC(C)(C)C[C@H]3C3=CCC5[C@@]6(C)C[C@@H](O)[C@@H](O[C@@H]7O[C@H](CO)[C@@H](O)[C@H](O)[C@H]7O)[C@@](C)(CO)C6[C@H](O)C[C@@]5(C)[C@]3(C)CC4)OC[C@H](O)[C@@H]2O)[C@H](O)[C@H](O[C@@H]2OC[C@](O)(CO)[C@H]2O)[C@H]1O[C@@H]1OC[C@@H](O)[C@H](O[C@H]2O[C@H](C)[C@@H](O)[C@H](O)[C@@H]2O)[C@H]1O (stereo not given in full) | 6.25% |  |  | 9.79% [at 11.2 µM] | 2.17% [at 11.2 µM] | 
19 | CS(=O)(=O)N(CC(=O)NCC1CC1)c1cc(C(F)(F)F)ccc1Cl | -13% | inactive | inactive |  |  | 
20 | CC1=CC[C@]2(C(=O)O[C@@H]3O[C@H](CO[C@@H]4O[C@H](CO)[C@@H](O[C@@H]5O[C@@H](C)[C@H](O)[C@@H](O)[C@H]5O)[C@H](O)[C@H]4O)[C@@H](O)[C@H](O)[C@H]3O)CC[C@]3(C)C(CCC4[C@@]5(C)C[C@@H](O)[C@H](O)[C@@](C)(CO)C5CC[C@]43C)C2C1C (stereo not given in full) | -13% | inactive | inactive |  |  | 

Row | Compound | activation [1] | Potency [2] | Potency [3] | activity change, negative = inhibition [2] | activity change, negative = inhibition [3] | Potency [1]
21 | CCN(CCNC(=O)Nc1ccccc1Br)c1cccc(C)c1 | 5.67% | inactive | inactive |  |  | 
22 | CC(=O)OC1C(OC(=O)c2ccccc2)C2C(C)(C)CCC(OC(C)=O)C2(C)C23CCC(C)(C2)C(=O)CC13 (stereo not given) | -14.5% | inactive | inactive |  |  | 
23 | COc1cc(/C=C/C(=O)O[C@@H]2O[C@H](CO)[C@@H](O)[C@H](O)[C@H]2O)ccc1O | 4.46% | inactive | inactive |  |  | 
24 | CC1OC(O[C@H]2CC[C@@]3(C)C(CC[C@]4(C)C3CC=C3C5CC(C)(C)CC[C@]5(C(=O)OC5OC(CO)C(OC6OCC(OC7OCC(O)C(O)C7O)C(O)C6O)C(O)C5O)CC[C@]34C)C2(C)C)C(O)C(O)C1OC1OC(CO)C(O)C(OC2OC(CO)C(O)C(O)C2O)C1O (stereo not given in full) | 9.16% |  |  | 8.06% [at 11.2 µM] | 8.31% [at 11.2 µM] | 
25 | O=C(OCC1=CC(O)C2C=CO[C@@H](O[C@@H]3O[C@H](CO)[C@@H](O)[C@H](O)[C@H]3O)C12)c1ccccc1 (stereo not given in full) | -17.6% | inactive | inactive |  |  | 
26 | C[C@@H]1CC[C@]2(C(=O)OC3OC(CO)C(O)C(O)C3O)CC[C@]3(C)C(=CCC4[C@@]5(C)CC[C@H](O)[C@](C)(C(=O)O)C5CC[C@]43C)C2[C@]1(C)O (stereo not given in full) | -8.93% | inactive | inactive |  |  | 
27 | COc1c(C)c(OCC(O)C(C)(C)O)cc2c1COC2=O (stereo not given) | 5.34% | inactive | inactive |  |  | 
28 | Cc1sc(C)c(C(=O)NC2(c3ccc(C(=O)O)cc3)CC2)c1Cc1ccc(C(F)(F)F)cc1 | -4.77% | inactive | inactive |  |  | 
29 | CC(C)C1NC(=O)C2CCCN2C1=O (stereo not given) | 8.93% | inactive | inactive |  |  | 
30 | C=C(C)C1CC(O)C(C)C12CC(O)C1(C)OC1C2O (stereo not given) | 19.1% | inactive | inactive |  |  | 
31 | CCC1C(=O)OC23C=C[C@@H]4C(C(=O)O)=CO[C@H](O[C@@H]12)[C@@H]43 (stereo not given in full) | 7.63% | inactive | inactive |  |  | 
32 | OC[C@H]1O[C@@H](OCCc2ccccc2)[C@H](O[C@@H]2OC[C@@H](O)[C@H](O)[C@H]2O)[C@@H](O)[C@@H]1O | -11.5% | inactive | inactive |  |  | 
33 | CC(=O)O[C@H]1[C@H](O)C[C@@]2(C)C(CC[C@]3(C)C2CC=C2C4CC(C)(C)CC[C@]4(C(=O)O)CC[C@]23C)C1(C)C (stereo not given in full) | -12.5% | inactive | inactive |  |  | 
34 | CC(C)CC(c1c(O)c(C=O)c(O)c(C=O)c1O)C1CCC(C)(O)C2CC(C(C)(C)O)CCC12C (stereo not given) | 22.3% | inactive | inactive |  |  | 
35 | C=C(COC(=O)C(C)C)C1Oc2cc(C(C)=O)ccc2C1OC(=O)C(C)C (stereo not given) | 2.29% | inactive | inactive |  |  | 
36 | CO[C@H]1C[C@@H]2CC[C@@H](C)[C@@](O)(O2)C(=O)C(=O)N2CCCC[C@H]2C(=O)O[C@H]([C@H](C)C[C@H]2CC[C@@H](OP(C)(C)=O)[C@H](OC)C2)CC(=O)[C@H](C)/C=C(\C)[C@@H](O)[C@@H](OC)C(=O)[C@H](C)C[C@H](C)/C=C/C=C/C=C/1C | 11% | inactive | inactive |  |  | 
37 | CN1C(=O)c2ccccc2NC(=O)[C@]12O[C@@H]2c1cccc(O)c1 | -1.53% | inactive | inactive |  |  | 
38 | CC1(C)CC2C3=CCC4C5(C)CCC(OC6OC(CO)C(O)C(OC7OC(CO)C(O)C(OC8OC(CO)C(O)C(OC9OC(COC%10OC(CO)C(O)C(O)C%10O)C(O)C(O)C9O)C8O)C7O)C6O)C(C)(C)C5CCC4(C)C3(C)CCC2(C(=O)O)CC1O (stereo not given) | -24.4% |  |  | 8.77% [at 11.2 µM] | 1.03% [at 11.2 µM] | 
39 | COc1ccc(Sc2ccc(NC(=O)c3ccccc3Cl)cc2C#N)cc1 | 20.3% | inactive | inactive |  |  | 
40 | C=C[C@@](C)(CCC=C(C)C)O[C@@H]1O[C@H](CO[C@@H]2OC[C@H](O)[C@H](O)[C@H]2O)[C@@H](O)[C@H](O)[C@H]1O | -11.5% | inactive | inactive |  |  | 
